Test results as given in PubChem BioAssay (Tox21).
Where “and” joins values, the source holds several entries; their conditions need not be identical. Equal values may be shown once. Results filed as inconclusive are left out. Where a structure was tested more than once in an assay, its records may differ in their call. Calls of active or inactive are those of the source. Unless noted, the call rests on the fitted dose curve; in most records, active means well fitted curve in the direction sought with a large enough effect in the repeat runs; inconclusive means weak or mixed curves; inactive means no such curve, though single readings can be large; an effect the other way counts as inactive or inconclusive.

Assays:
[1] = target: Thyrotropin receptor (Homo sapiens) (UniProt P16473); experiment: qHTS assay to identify small molecule antagonists of the thyroid stimulating hormone receptor (TSHR) signaling pathway (AID 1259385; calls by dose curve; further: nearly all actives have a fitted effect of over 20% in size)
Thyrotropin receptor (Homo sapiens), sequence (P16473 whole entry, looked up): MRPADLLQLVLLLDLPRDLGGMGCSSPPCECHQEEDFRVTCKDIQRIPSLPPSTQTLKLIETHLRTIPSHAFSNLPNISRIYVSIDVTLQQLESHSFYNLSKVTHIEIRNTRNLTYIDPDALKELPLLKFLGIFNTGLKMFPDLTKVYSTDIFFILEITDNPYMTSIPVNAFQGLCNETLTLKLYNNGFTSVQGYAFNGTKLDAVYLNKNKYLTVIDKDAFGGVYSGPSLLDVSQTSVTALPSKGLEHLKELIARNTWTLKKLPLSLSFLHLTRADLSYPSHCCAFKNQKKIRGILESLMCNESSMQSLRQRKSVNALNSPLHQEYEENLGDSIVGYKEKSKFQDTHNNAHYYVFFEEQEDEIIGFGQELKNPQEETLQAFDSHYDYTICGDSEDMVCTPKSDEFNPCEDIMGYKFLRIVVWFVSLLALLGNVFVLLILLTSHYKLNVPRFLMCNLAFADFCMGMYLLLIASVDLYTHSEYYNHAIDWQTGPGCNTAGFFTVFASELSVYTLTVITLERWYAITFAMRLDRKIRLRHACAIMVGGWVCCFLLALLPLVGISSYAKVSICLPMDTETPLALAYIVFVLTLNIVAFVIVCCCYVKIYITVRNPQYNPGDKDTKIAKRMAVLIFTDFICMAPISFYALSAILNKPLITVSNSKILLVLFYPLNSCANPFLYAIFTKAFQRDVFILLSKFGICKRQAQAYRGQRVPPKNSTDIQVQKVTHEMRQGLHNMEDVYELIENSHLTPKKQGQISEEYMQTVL
Procedure, shortened: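 TSHR-HEK293 cells (800/well) plated 18 h, then compounds with Ro20-1724 and TSH at 1.5 ng/mL final, 30 min at room temperature. cAMP quantified by HTRF (cAMP-d2/anti-cAMP-cryptate, 1 h); 15 concentrations in triplicate.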

[2] = qHTS assay to identify small molecule agonists of the estrogen receptor alpha (ER-alpha) signaling pathway in the presence of an antagonist - cell viability counter screen (AID 1259386);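 further: cells exposed to compounds for 22 h at 37 °C before the viability read; nearly all actives have a fitted effect of over 30% in size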; further: potency means the concentration at half of the fitted maximal effect
Procedure, shortened: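 VM7Luc4E2 cells (endogenous full-length ER-alpha, 4×ERE-luciferase) were held 5 days in phenol red-free medium with 10% charcoal-stripped FBS, plated, then given 10.0nM ICI-182,780 and compounds at 15 concentrations for 22hr at 37C; viability read by CellTiter-Fluor fluorescence.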

[3] = target: Progesterone receptor (Homo sapiens) (UniProt P06401); experiment: qHTS assay to identify small molecule agonists of the progesterone receptor (PR) signaling pathway (AID 1346784; calls by dose curve; further: nearly all actives have a fitted effect of over 30% in size)
Progesterone receptor (Homo sapiens), sequence (P06401 whole entry, looked up): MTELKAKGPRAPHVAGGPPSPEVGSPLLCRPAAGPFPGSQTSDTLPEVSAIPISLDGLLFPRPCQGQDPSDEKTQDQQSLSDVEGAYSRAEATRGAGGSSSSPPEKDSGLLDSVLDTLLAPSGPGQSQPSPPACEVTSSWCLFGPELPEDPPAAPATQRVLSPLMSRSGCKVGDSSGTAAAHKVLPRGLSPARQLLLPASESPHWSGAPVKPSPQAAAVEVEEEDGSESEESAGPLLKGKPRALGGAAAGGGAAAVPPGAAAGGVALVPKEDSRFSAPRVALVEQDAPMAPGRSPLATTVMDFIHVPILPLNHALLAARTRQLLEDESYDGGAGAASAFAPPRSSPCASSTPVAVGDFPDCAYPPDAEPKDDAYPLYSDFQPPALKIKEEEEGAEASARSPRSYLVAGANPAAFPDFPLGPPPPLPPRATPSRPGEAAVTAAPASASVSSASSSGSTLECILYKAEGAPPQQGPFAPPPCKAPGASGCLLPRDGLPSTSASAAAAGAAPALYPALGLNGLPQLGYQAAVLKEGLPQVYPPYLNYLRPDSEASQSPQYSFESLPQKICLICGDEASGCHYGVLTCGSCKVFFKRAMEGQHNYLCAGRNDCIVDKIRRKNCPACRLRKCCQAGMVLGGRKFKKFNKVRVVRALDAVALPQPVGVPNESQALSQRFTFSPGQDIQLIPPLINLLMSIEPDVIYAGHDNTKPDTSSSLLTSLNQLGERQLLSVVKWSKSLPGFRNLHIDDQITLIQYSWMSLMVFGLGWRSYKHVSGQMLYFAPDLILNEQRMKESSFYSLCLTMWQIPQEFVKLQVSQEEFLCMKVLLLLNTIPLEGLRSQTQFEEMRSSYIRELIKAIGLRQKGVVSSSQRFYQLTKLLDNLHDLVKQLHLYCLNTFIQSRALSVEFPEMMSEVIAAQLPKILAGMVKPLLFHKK
Procedure, shortened: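 Reporter assay, GripTite PR-UAS-bla HEK 293T cells: 16 hr exposure to DMSO-dissolved compounds at 37C, 5% CO2, in steroid-depleted (2% charcoal-stripped FBS) medium; beta-lactamase measured by FRET fluorescence.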

[4] = qHTS assay to identify small molecule antagonists of the progesterone receptor (PR) signaling pathway - cell viability counter screen (AID 1346798); further: series mostly up to about 92 µM; nearly all actives have a fitted effect of over 50% in size
Procedure, shortened: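 In the same plates used for the beta-lactamase readout, cell viability of compound- and R5020-treated PR-UAS-bla HEK293T cells (16 hr, 37C) was assessed by CellTiter-Glo luminescence.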

[5] = qHTS assay to identify small molecule agonists of the progesterone receptor (PR) signaling pathway - cell viability counter screen (AID 1346799; calls by dose curve; further: nearly all actives have a fitted effect of over 45% in size)
Procedure, shortened: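 Multiplexed viability read: CellTiter-Glo luminescence, 30 min RT, following LiveBLAzer FRET measurement on PR-UAS-bla HEK293T cells exposed to compounds 16 hr.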

[6] = qHTS assay to identify small molecule antagonists of the TGF-beta/Smad signaling pathway - cell viability counter screen (AID 1346824); further: nearly all actives have a fitted effect of over 50% in size
Procedure, shortened: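 SBE-bla HEK 293T cells, incubated overnight, then compound plus 0.25 ng/mL TGF-beta1 (stock added) for 5 hr at 37 C. Viability was read in the same wells by CellTiter-Glo luminescence after 30 min at room temperature.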

[7] = qHTS assay to identify small molecule agonists of the TGF-beta/Smad signaling pathway - cell viability counter screen (AID 1346829); further: top concentration of the series differs between compounds; nearly all actives have a fitted effect of over 45% in size
Procedure, shortened: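 HEK 293T SBE-bla line, 5 hr compound exposure at 37 C, multiplexed CellTiter-Glo viability read by luminescence.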

[8] = qHTS assay to identify small molecule agonists of the TGF-beta/Smad signaling pathway (AID 1346859; active means well fitted activation curve with a large enough effect in the signal ratio in the repeat runs, not every such curve was filed as active; the % refers to the signal ratio; further: series mostly up to about 77 µM)
Procedure, shortened: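 Screening used HEK 293T SBE-bla cells at 4,000/well. Test agents: 5 hr, 37 C. Detection: FRET substrate, 2 hr RT, then excitation 405 nm with emissions at 460 and 530 nm.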

[9] = target: Thyrotropin-releasing hormone receptor (Homo sapiens) (UniProt P34981); experiment: qHTS assay to identify small molecule antagonists of the thyrotropin-releasing hormone receptor (TRHR) signaling pathway (AID 1346877; active means well fitted inhibition curve with a large enough effect in the repeat runs, not every such curve was filed as active; further: series mostly up to about 51 µM)
Thyrotropin-releasing hormone receptor (Homo sapiens), sequence (P34981 whole entry, looked up): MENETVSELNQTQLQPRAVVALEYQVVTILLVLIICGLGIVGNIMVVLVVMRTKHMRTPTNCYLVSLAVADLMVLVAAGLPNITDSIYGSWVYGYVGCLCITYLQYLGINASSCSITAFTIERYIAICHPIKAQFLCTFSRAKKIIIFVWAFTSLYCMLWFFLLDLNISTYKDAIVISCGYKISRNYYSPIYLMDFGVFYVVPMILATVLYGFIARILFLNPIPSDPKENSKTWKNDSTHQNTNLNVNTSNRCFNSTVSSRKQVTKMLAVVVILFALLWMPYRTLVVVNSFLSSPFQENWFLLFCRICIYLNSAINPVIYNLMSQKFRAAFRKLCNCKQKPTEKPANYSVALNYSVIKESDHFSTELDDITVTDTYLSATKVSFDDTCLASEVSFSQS
Procedure, shortened: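 TRHR-expressing HEK293 cells were seeded, cultured 18 h at 37 °C, then loaded with calcium dye for 2 h. Compounds were pre-incubated 5 min at room temperature before 1 nM TRH (final) was added, and kinetic fluorescence was recorded for 3 min.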

[10] = target: Thyrotropin-releasing hormone receptor (Homo sapiens) (UniProt P34981); experiment: qHTS assay to identify small molecule agonists of the thyrotropin-releasing hormone receptor (TRHR) signaling pathway (AID 1346891; calls by dose curve; further: series mostly up to about 58 µM)
Procedure, shortened: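 Readout was intracellular calcium fluorescence in TRHR-Hek293 cells. Cells were incubated 18 h, dye-loaded 2 h at 37 °C, and treated with compound in agonist mode.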

[11] = Human pregnane X receptor (PXR) small molecule agonists, qHTS cell viability counter screen (AID 1346977); further: nearly all actives have a fitted effect of over 50% in size; further: potency means the concentration at half of the fitted maximal effect
Procedure, shortened: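 In each well, the PXR reporter HepG2 line was checked for viability: CellTiter-Fluor reagent added 23hr post-dosing, fluorescence read after 1hr incubation at 37C.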

[12] = Caspase-3/7 induction in HepG2 cells by small molecules, qHTS assay (AID 1346978); further: nearly all actives have a fitted effect of over 15% in size; further: potency means the concentration at half of the fitted maximal effect
Procedure, shortened: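 Wild-type HepG2 cells, 2,000/well, settled 5 hr at 37 C and 5% CO2, then compound-treated for 17 hr; caspase-3/7 activity read by luminescent Caspase-Glo 3/7 after 30 min at room temperature.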

[13] = Caspase-3/7 induction in CHO-K1 cells by small molecules, qHTS cell viability counter screen (AID 1346979); further: nearly all actives have a fitted effect of over 35% in size; further: potency means the concentration at half of the fitted maximal effect
Procedure, shortened: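 Following a 5hr settling period, CHO-K1 cells at 1,500 per well received DMSO-dissolved compounds. Cell viability was quantified 16hr later by CellTiter-Fluor fluorescence, measured after 1hr with reagent at 37C.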

[14] = Caspase-3/7 induction in CHO-K1 cells by small molecules, qHTS assay (AID 1346980); further: nearly all actives have a fitted effect of over 15% in size; further: potency means the concentration at half of the fitted maximal effect
Procedure, shortened: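 Wild-type CHO-K1 cells exposed to compounds for 17hr at 37 C, 5% CO2. Caspase-3/7 activity then measured by Caspase-Glo 3/7 luminescence after 30min at room temperature.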

[15] = Caspase-3/7 induction in HepG2 cells by small molecules, qHTS cell viability counter screen (AID 1346981); further: nearly all actives have a fitted effect of over 30% in size; further: potency means the concentration at half of the fitted maximal effect
Procedure, shortened: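 Wild-type HepG2 cells (2,000/well) were allowed to settle for 5 hr at 37 C, 5% CO2, then dosed with compounds in DMSO by pin transfer. After 16 hr at 37 C, CellTiter-Fluor was added and fluorescence read 1 hr later.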

[16] = target: Nuclear receptor subfamily 1 group I member 2 (Homo sapiens) (UniProt O75469); experiment: Human pregnane X receptor (PXR) small molecule agonists, qHTS assay (AID 1346982); further: nearly all actives have a fitted effect of over 35% in size; further: potency means the concentration at half of the fitted maximal effect
Nuclear receptor subfamily 1 group I member 2 (Homo sapiens), sequence (O75469 whole entry, looked up): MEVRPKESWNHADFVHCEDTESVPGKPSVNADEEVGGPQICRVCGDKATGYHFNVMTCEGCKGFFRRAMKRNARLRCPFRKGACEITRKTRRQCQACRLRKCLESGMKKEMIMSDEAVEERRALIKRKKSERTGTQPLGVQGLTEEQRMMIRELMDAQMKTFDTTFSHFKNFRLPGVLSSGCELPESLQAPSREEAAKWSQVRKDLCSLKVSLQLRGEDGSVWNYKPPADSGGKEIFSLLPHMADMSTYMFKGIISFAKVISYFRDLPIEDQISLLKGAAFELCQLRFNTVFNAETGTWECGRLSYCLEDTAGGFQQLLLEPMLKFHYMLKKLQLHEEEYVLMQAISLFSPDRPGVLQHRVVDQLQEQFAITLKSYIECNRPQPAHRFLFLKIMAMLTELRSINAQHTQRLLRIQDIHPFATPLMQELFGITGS
Procedure, shortened: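 PXR-Luc HepG2 cells (CYP3A4 promoter-driven luciferase) were seeded in medium with 5% charcoal-stripped FBS, left 5 hr at 37 C, then exposed to compounds in DMSO for 24 hr. Luminescence was read after ONE-Glo addition.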

[17] = target: Nuclear receptor subfamily 1 group I member 2 (Rattus norvegicus) (UniProt Q9R1A7); experiment: Rat pregnane X receptor (rPXR) activation by small molecules, qHTS assay (AID 1346983); conditions: rPXR luciferase reporter cells, One-Glo luminescence, 24 h; max activation: stronger effect = higher value; further: nearly all actives have a fitted effect of over 20% in size; further: potency means the concentration at half of the fitted maximal effect
Nuclear receptor subfamily 1 group I member 2 (Rattus norvegicus), sequence (Q9R1A7 whole entry, looked up): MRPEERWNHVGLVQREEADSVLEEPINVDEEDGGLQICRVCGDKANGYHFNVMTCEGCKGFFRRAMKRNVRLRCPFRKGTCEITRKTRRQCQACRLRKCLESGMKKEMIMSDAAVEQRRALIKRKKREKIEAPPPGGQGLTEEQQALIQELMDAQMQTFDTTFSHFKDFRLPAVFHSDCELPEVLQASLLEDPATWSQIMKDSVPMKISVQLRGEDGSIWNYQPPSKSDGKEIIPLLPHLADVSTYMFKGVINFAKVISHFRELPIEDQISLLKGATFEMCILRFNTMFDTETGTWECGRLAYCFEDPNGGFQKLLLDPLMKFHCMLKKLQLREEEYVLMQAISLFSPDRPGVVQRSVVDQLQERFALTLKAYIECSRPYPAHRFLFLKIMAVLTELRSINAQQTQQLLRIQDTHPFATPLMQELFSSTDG
Procedure, shortened: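 Cell-based rPXR activation assay: rPXR cells, 2,000 per well, rested 5hr at 37 C, then exposed to compounds in DMSO for 24 hr at 37 C. Luciferase activity read by One-Glo luminescence after 30 min at room temperature.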

[18] = target: Progesterone receptor (Homo sapiens) (UniProt P06401); experiment: qHTS assay to identify small molecule antagonists of the progesterone receptor (PR) signaling pathway (AID 1346795; active means well fitted inhibition curve with a large enough effect in the signal ratio in the repeat runs, not every such curve was filed as active; the % refers to the signal ratio)
Procedure, shortened: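 Stimulus R5020 at 1 nM final; cells HEK293T PR-UAS-bla; medium with 2% charcoal-stripped FBS; compound exposure 16 hr at 37C, 5% CO2; detection by FRET beta-lactamase substrate, 2 hr, room temperature.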

[19] = target: Nuclear receptor subfamily 1 group I member 2 (Homo sapiens) (UniProt O75469); experiment: Human pregnane X receptor (PXR) activation by small molecules, qHTS assay (AID 1346985); further: nearly all actives have a fitted effect of over 40% in size
Procedure, shortened: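 DPX-2 cells (HepG2 co-transfected with a PXR response element and a CYP3A4-promoter luciferase construct) were seeded at 2,000 per well, rested 5 hr at 37C, then exposed to DMSO-dissolved compounds for 24 hr. Activation was read as luciferase luminescence.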
On the % scale 0 is the no-effect control and ±100 the full control effect.

CCC=CC#N
inactive: Potency [1] | Potency [2] | Potency [3] | Potency [4] | Potency [5] | Potency [6] | Potency [7] | Potency [8] | outcome [9] | Potency [10] | Potency [11] | Potency [12] | Potency [13] | Potency [14] | Potency [15]
active: Potency [16] 47.1 µM

Clc1cc(Cl)nc(Cl)n1
inactive: Potency [1] | Potency [2] | Potency [3] | Potency [4] | Potency [5] | Potency [7] | Potency [8] | outcome [9] | Potency [10] | Potency [12] | Potency [13] | Potency [14] | Potency [15] | Potency [16]

CC1(C)[C@@H](OC(=O)CCC(=O)O)CC[C@]2(C)[C@H]3C(=O)C=C4[C@@H]5C[C@@](C)(C(=O)O)CC[C@]5(C)CC[C@@]4(C)[C@]3(C)CC[C@@H]12
inactive: Potency [1] | Potency [2] | Potency [3] | Potency [5] | Potency [6] | Potency [7] | Potency [8] | outcome [9] | Potency [11] | Potency [12] | Potency [14] | Potency [15] | max activation [17] -0.478%

CNC(=O)c1cnn(-c2nc(N)c3ncn([C@@H]4O[C@H](CO)[C@@H](O)[C@H]4O)c3n2)c1
inactive: Potency [1] | Potency [2] | Potency [3] | Potency [18] | Potency [5] | Potency [6] | Potency [7] | Potency [8] | outcome [9] | Potency [10] | Potency [11] | Potency [12] | Potency [14] | Potency [15] | Potency [16]

CCCCCCNC(=O)n1cc(F)c(=O)[nH]c1=O
inactive: Potency [1] | Potency [2] | Potency [3] | Potency [4] | Potency [6] | Potency [7] | Potency [8] | outcome [9] | Potency [10] | Potency [11] | Potency [12] | Potency [14] | max activation [17] -10.4%
active: Potency [16] 15 µM

C[C@@H]1CC(=O)NN=C1c1ccc(NN=C(C#N)C#N)cc1
inactive: Potency [1] | Potency [3] | Potency [4] | Potency [5] | Potency [6] | Potency [7] | Potency [8] | outcome [9] | Potency [10] | Potency [19]
inactive and 13.3 µM (active): Potency [14]
active: Potency [2] 26.6 µM | Potency [11] 16.8 µM and 21.1 µM | Potency [12] 29.8 µM | Potency [13] 11.9 µM | Potency [15] 18.8 µM and 23.7 µM | Potency [16] 11.9 µM and 21.1 µM | Potency [17] 14.1 µM

Cc1ccc(Cl)c(Nc2ccccc2C(=O)O)c1Cl
inactive: Potency [1] | Potency [2] | Potency [3] | Potency [5] | Potency [6] | Potency [7] | outcome [9] | Potency [10] | Potency [11] | Potency [13] | Potency [14] | Potency [15] | Potency [16] | max activation [17] 0.813% | Potency [19]

CCCCC(CC)COP(=O)(O)O (stereo not drawn)
inactive: Potency [1] | Potency [2] | Potency [3] | Potency [5] | Potency [6] | Potency [7] | Potency [8] | Potency [11] | Potency [12] | Potency [13] | Potency [14] | Potency [15] | Potency [16]
